Source: PubChem BioAssay (NCATS)
Records with an inconclusive call do not appear. Calls of active or inactive are those of the source. Calls follow the shape of the dose curve; as a rule, active = well fitted inhibition curve with a large enough effect; inconclusive = small, poorly fitted or top-dose-only effect; inactive = flat fitted curve, though single readings scatter.

Columns and labels:
CRL-7250 = normal cell line; assay: Cytotoxic Profiling of Annotated Libraries Using Quantitative High-Throughput Screening (AID 1296008); settings: Five cell lines viability, CellTiter-Glo ATP luminescence, 48-72 h; max response: active compounds read low; as to max response: % is scaled to controls: 0 for no effect and ±100 for the full control effect
Summary of the method: (§1)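 Compounds were pin-transferred onto cells and incubated 48 or 72 hr at 37 degree Celsius, 95% humidity. CellTiter-Glo was added, plates sat 10 min at room temperature, then ATP-coupled luminescence was imaged as the viability read-out.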

HaCat [1] = assay: as above; settings: Five cell lines viability, CellTiter-Glo ATP luminescence, 48-72 h; max response: active compounds read low
Summary of the method: as §1

KB-3-1 = assay: as above; settings: Five cell lines viability, CellTiter-Glo ATP luminescence, 48-72 h; max response: active compounds read low
Summary of the method: as §1

NIH3T3 = assay: as above; settings: Five cell lines viability, CellTiter-Glo ATP luminescence, 48-72 h; max response: active compounds read low
Summary of the method: as §1

HACAT [2] = assay: qHTS assay to identify novel small-molecules to repurpose for Merkel cell carcinoma treatment (AID 1296009); settings: MCC and control cell lines, CellTiter-Glo viability, 72 h; at 44.8 µM (top of the series) unless noted
Summary of the method: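 qHTS format: cells treated with library compounds in DMSO across 8 (NPC) or 11 (MIPE) concentrations. Readout after 72 hr at 37 degree celsius was CellTiter-Glo luminescence.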

Measured: max response
Also: nearly all actives have a fitted effect of over 60% in size.

COC(=O)C[C@H]1C(C)(C)[C@H](OC(=O)c2ccccc2)C2CC3=C4CC(=O)O[C@@H](c5ccoc5)[C@]4(C)CCC3[C@@]1(C)C2=O (stereo not given in full)
inactive: CRL-7250 -6.86% | HaCat [1] | KB-3-1 0.65% | NIH3T3 0.65% | HACAT [2] inactive [at 17.4 µM]

CC1(C)C2CCC(CO[C@@H]3O[C@H](CO[C@@H]4OC[C@](O)(CO)[C@H]4O)[C@@H](O)[C@H](O)[C@H]3O)C1C2 (stereo not given in full)
inactive: CRL-7250 1.81% | HaCat [1] | KB-3-1 | NIH3T3 | HACAT [2] inactive [at 17.4 µM]

CC(C)c1c(O)ccc2c1CC[C@H]1C(C)(C)CCC[C@]21C
inactive: CRL-7250 | HaCat [1] | KB-3-1 7.3% | NIH3T3 | HACAT [2]

CC(C)(Cc1nc(-c2ccc(O)cn2)no1)C(=O)NC1=C(C(=O)O)CCCC1
inactive: CRL-7250 -1.84% | HaCat [1] | KB-3-1 2.15% | NIH3T3 -20.8% | HACAT [2]

O=c1[nH]c2ccccc2n1CCN1CCN(c2cccc(C(F)(F)F)c2)CC1
inactive: CRL-7250 | HaCat [1] | KB-3-1 -13.2% | NIH3T3 | HACAT [2]

COc1ccc(CCN(C)CCCOc2nsc(-c3ccccc3)n2)cc1OC
inactive: CRL-7250 | HaCat [1] | KB-3-1 -3.88% | NIH3T3 | HACAT [2]

O=S(=O)(N[C@H]1CCCC[C@@H]1N1CCOCC1)c1ccc(Cl)cc1
inactive: CRL-7250 -16% | HaCat [1] | KB-3-1 1.51% | NIH3T3 | HACAT [2]

CC(=O)c1ccc2c(c1)[C@H](NC(=O)c1ccc(F)c(Cl)c1)[C@H](O)C(C)(C)O2
inactive: CRL-7250 -9.32% | HaCat [1] | KB-3-1 2.28% | NIH3T3 | HACAT [2]

O=C(NCc1ccc(OC(F)(F)F)cc1)C1c2c(F)cccc2C(=O)N1CCc1ccccn1 (stereo not given)
inactive: CRL-7250 -3.88% | HaCat [1] | KB-3-1 4.96% | NIH3T3 -2.89% | HACAT [2]

COC(=O)C(Cc1ccc(OCCn2c(=O)sc3cc(C(=O)c4ccccc4)ccc32)cc1)C(=O)OC
inactive: CRL-7250 -17% | HaCat [1] | KB-3-1 0.264% | NIH3T3 2.75% | HACAT [2]

CN1CC[C@@H](c2c(O)cc(O)c3c(=O)cc(-c4ccc(C(F)(F)F)cc4Cl)oc23)[C@@H]1CO
inactive: CRL-7250 | HaCat [1] | KB-3-1 5.55% | NIH3T3 -4.65% | HACAT [2]

COC1=CC(=O)O/C1=C(/OC)[C@@H]1O[C@H]1c1ccccc1
inactive: CRL-7250 -14.3% | HaCat [1] | KB-3-1 -13.4% | NIH3T3 -27.3% | HACAT [2]

CCn1c(=O)n([C@H]2CCCN(c3nccc(-c4cc5ccccc5o4)n3)C2)c2ccccc21
inactive: CRL-7250 | HaCat [1] | KB-3-1 -9.5% | NIH3T3 | HACAT [2]

O=C(NCCCn1ccnc1)c1cc(-c2ccco2)on1
inactive: CRL-7250 -18.4% | HaCat [1] | KB-3-1 -0.296% | NIH3T3 2.29% | HACAT [2]

CCc1ccc(-c2nc(CSCC(=O)NCCc3ccccc3)c(C)o2)cc1
inactive: CRL-7250 2.64% | HaCat [1] | KB-3-1 -10.3% | NIH3T3 -12.1% | HACAT [2]

O=C(Nc1cccnc1)c1cc(-c2ccnc(F)c2)ccc1OCc1ccccc1
inactive: CRL-7250 -1.07% | HaCat [1] | KB-3-1 6.84% | NIH3T3 4.92% | HACAT [2]

CN1CCN(c2ccc(-c3cccc(CN4CCOCC4)c3)cc2NC(=O)c2c[nH]c(=O)cc2C(F)(F)F)CC1
inactive: CRL-7250 -6.65% | HaCat [1] | KB-3-1 | NIH3T3 -7.39% | HACAT [2]

CC(C)OC(=O)N1CCC(Oc2ncnc3c2cnn3-c2ccc(S(C)(=O)=O)cc2F)CC1
inactive: CRL-7250 | HaCat [1] | KB-3-1 -25.6% | NIH3T3 -1.21% | HACAT [2]

CC1=C(C(=O)Nc2cc(Cl)ccc2Cl)C(c2ccco2)C2=C(CCCC2=O)N1 (stereo not given)
inactive: CRL-7250 -1.05% | HaCat [1] | KB-3-1 7.23% | NIH3T3 -25.9% | HACAT [2]

CN1CCN(C2=Nc3ccccc3Nc3ccc(Cl)cc32)CC1
inactive: CRL-7250 -0.222% | HaCat [1] | KB-3-1 -4.21% | NIH3T3 2.15% | HACAT [2]

CCC(C)C1NC(=O)C(Cc2ccccc2)NC(=O)C(CCCCCC(=O)C(O)CO)NC(=O)C2CCCCN2C1=O (stereo not given)
inactive: CRL-7250 -4.29% | HaCat [1] | KB-3-1 | NIH3T3 | HACAT [2] inactive [at 17.4 µM]
